“And” between values parts separate entries of the source, which are not always exact repeats. Equal values may be shown once. Results filed as inconclusive are left out. A structure can be active in one record and inactive in another. The source made the active and inactive calls. The calls were made as follows: active = hit-call score of the fitted dose curve at least 0.9, where 1 is the maximum; inconclusive = response in the unintended direction; inactive = score below 0.9.

The experiment deals with turtle Estrogen Receptor (ERa), gene 101933533. In words: ATG_trERa_XSP2: Attagene TRANS-FACTORIAL Multi-Species (XSP2) HepG2 Assay for turtle Estrogen Receptor (ERa) (AID 2283812).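 Also: actives raise reporter signal above DMSO so AC50 reflects agonist activity.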 How it is done: ATG_XSP2_multi-species_TRANS is a cell-based, multiplexed assay created by modifying the existing Attagene TRANS-FACTORIAL system to include a panel of nuclear receptors from some or all the following species: human (Homo sapiens), mouse (Mus musculus), frog (Xenopus laevis), zebrafish (Danio rerio), chicken (Gallus gallus), and turtle (Chrysemys picta). The ECOTOX-FACTORIAL format uses HepG2, a human liver cell line, with measurements taken at 24 hours after chemical dosing in a 24-well plate. Xsp2 included 3 nM 6-alpha-fluorotestosterone and 1.5 nM norgestrel to stimulate the androgen receptor.ATG_trERa_XSP2 is one of 29 assay components measured or calculated from the ATG_XSP2_multi-species_TRANS assay. It is designed to make measurements of mRNA induction, a form of inducible reporter, as detected with fluorescence intensity signals by Reverse transcription polymerase chain reaction (RT-PCR) and Capillary electrophoresis technology.The assay endpoint ATG_trERa_XSP2 was analyzed in the positive analysis fitting direction relative to DMSO as the negative control and baseline of activity. Using a type of inducible reporter, measures of mRNA for gain-of-signal activity can be used to understand the reporter gene at the transcription factor-level as they relate to the gene ER. Furthermore, this assay endpoint can be referred to as a primary readout, because this assay has produced multiple assay endpoints where this one serves a reporter gene function. To generalize the intended target to other relatable targets, this assay endpoint is annotated to the nuclear receptor intended target family, where the subfamily is steroidal.
Human liver HepG2 cells are transiently transfected with multiple reporter transcription units (MRTUs) in 6-well plates using FuGene 6 reagent (Roche; 3 ml FuGene/1 mg DNA). The MRTU constructs are regulated by a cis-regulating element (promoter). […] A major difference between the CIS and TRANS system is that in CIS activities of endogenous TFs are measured, whereas the TRANS assay evaluates changes in activities of exogenous, chimeric NR-Gal4 proteins. […] At the end of 24 hour incubation, total RNA was isolated using TriZol reagent (Invitrogen). The isolated RNA is then reverse-transcribed using oligo(dT) primer and Mo-MLV reverse transcriptase (Invitrogen) with DNAse I (Ambion) treatment for 30 min. The one-tenth of the produced cDNA was amplified by PCR using Taq DNA polymerase (Invitrogen) and two reporter sequence-specific primers. The PCR products were fluorescently labeled by primer extension with 6-arboxyfluorescein (6-FAM) 5'-labeled reporter sequence-specific primer (2 min at 95 C, 20 s at 68 C and 10 min at 72 C) and these products were digested with 5U of HpaI (New England Biolabs) for 2h at 37 C. The fragments were purified using Qiaquick PCR columns (Qiagen), analyzed on an ABI 3130xL genetic analyzer (Applied Biosystems) with peak positions identified by using a set of X-rhodamine (ROX)-labeled MapMarker1000 molecular weight standards (BioVentures). The raw capillary electrophoresis data was processed using Attagraph software (Attagene).
Consider `CC1(C)CCC(Cc2ccc(Cl)cc2)C1(O)Cn1cncn1` (stereo unspecified), for which the AC50 is 5.11 µM (active). On the same count and under the same terms, the result for `COP(=O)(OC)O/C(=C\Cl)c1cc(Cl)c(Cl)cc1Cl` reads 3.18 µM (active); that for `Oc1ccc(-c2ccccc2)cc1`, 1.44 µM (active) and 925 nM (active). In the case of `Clc1ccc(C2(Cn3cncn3)CC(Br)CO2)c(Cl)c1` (stereo unspecified), the AC50 is 19.8 µM (active) and the call was inactive. Regarding `O=S(=O)(c1ccc(Cl)cc1)c1ccc(Cl)cc1`, the AC50 is 14.4 µM (active) and 15.9 µM (active). Consider `CC(=O)C=C(C)C`, for which the compound was called inactive. As to `C[C@H]1CCCC(=O)CCC/C=C/c2cc(O)cc(O)c2C(=O)O1`, the AC50 is 7 nM (active) and 1.7 nM (active). On to `CC12CC1(C)C(=O)N(c1cc(Cl)cc(Cl)c1)C2=O` (stereo unspecified), for which the result was inactive and the AC50 is 100 µM (active). Turning to `C[C@]12CCC(=O)C[C@@H]1CC[C@@H]1[C@@H]2CC[C@]2(C)[C@@H](O)CC[C@@H]12`, the outcome was inactive.

`O=C1C2(Cl)C3(Cl)C4(Cl)C(Cl)(Cl)C5(Cl)C3(Cl)C1(Cl)C5(Cl)C24Cl` (stereo unspecified): the AC50 was 0.514 µM (active).

In the case of `CC(C)(C)c1cc(O)ccc1O`, the AC50 was 15.3 µM (active).

Turning to `CC(C)C1CCC(Cc2ccc(Cl)cc2)C1(O)Cn1cncn1` (stereo unspecified), the outcome was inactive. As to `C[C@]12CC[C@H](O)CC1=CC[C@@H]1[C@@H]2CC[C@]2(C)C(=O)CC[C@@H]12`, the concentration at half-maximal activity (AC50) is 2.22 µM (active) and 1.09 µM (active).

As to `CC(C)(C)CC(C)(C)c1ccc(O)cc1`, the AC50 is 5.79 µM (active).

Broadly, the AC50 is the concentration at which the activity in the assay is half-maximal.

The values are drawn from PubChem BioAssay (EPA / NIEHS).
